Assay results taken from PubChem BioAssay (NCATS).
Records with an inconclusive call do not appear. A number with no mark means an inactive call. Active and inactive are the calls of the source. Calls follow the shape of the dose curve; as a rule, active = well fitted inhibition curve with a large enough effect; inconclusive = small, poorly fitted or top-dose-only effect; inactive = no such curve, though single readings can be large or run the other way.

test system: Zika virus NS2B-NS3 protease (unlinked complex); assay: Primary screen GU Rhodamine qHTS for Zika virus inhibitors: Unlinked NS2B-NS3 protease assay (AID 1347159); conditions: Recombinant ZIKV NS2B-NS3 protease, Rhodamine110 substrate fluorescence; series mostly up to 107 µM; activity change, negative = inhibition: at the top concentration; also: nearly all actives have a fitted effect of over 60% in size
Text: Avindra Nath, Ph.D., National Institute of Neurological Disorders and Stroke (NINDS), Bethesda, MD
Radhakrishnan Padmanabhan, Ph.D., Georgetown University (GU), Washington D.C.
Zika Virus causes congenital defects, including microcephaly and is associated with Guillain-Barre syndrome, eningoencephalitis and myelitis in infected adult. […] Using a target-based approach, we hope to establish a screening paradigm to uncover novel, cell-active NS2B-NS3 protease (Zika Virus) specific inhibitors from NCATS' collection of small molecules using qHTS.
Four assay panel was created to identify potential Zika Virus inhibitors. Namely, (1) GU unlinked NS2B-NS3 AMC tagged protease qHTS, (2) GU unlinked NS2B-NS3 Rhodamine tagged protease qHTS, (3) NINDS linked NS2B-NS3 AMC tagged protease qHTS, (4) NINDS linked NS2B-NS3 Rhodamine tagged protease qHTS. Active compounds were re-acquired and re-screened to confirm inhibition. Inhibitors were further screened against various confirmatory and counterscreens in dose response format.
Early Translation Branch (ETB)
National Center for Advancing Translational Sciences (NCATS), Rockville, MD
National Institute of Health (NIH), Bethesda, Maryland
Padmanabhan lab provided the NS2B hydrophilic domain and NS3 protease domain in a noncovalent complex used for the unlinked assay. Control compound aprotinin is obtained from Thermo Scientific (#78432; Waltham, Massachusetts). Rhodamine110 substrate ([N-Cbz]-Nle-Lys-Arg-Arg-Rhod110-Arg-Arg-Lys-Nle-[N-Cbz]) was purchased from either Genscript or Bachem.
1536-well Protease (Rhodamine110 Substrate) Assay:
Briefly, 3 microL of enzyme (25 nM final concentration), in assay buffer (10 mM Tris-HCl pH 8.0 with 0.01% Tween 20) were dispensed into a 1,536-well solid-bottom black plate (Greiner Bio One, Monroe, NC). Twenty-three nL of compounds (final concentration range 7.28 nM to 114 microM) or control Aprotinin (final concentration range 3.47 nM to 114 microM) were transferred via Wako Pin-tool (Wako Automation, Richmond, VA). Samples were incubated (room temperature, protected from light) for 15 minutes followed by a 1 microL Rhodamine110 substrate addition (1.5 microM final concentration). Plates were then immediately read on a ViewLux High-throughput CCD imager (PerkinElmer, Waltham, MA) equipped with FITC fluorescence optics (480(20) nm excitation, 540(25) nm emission), then incubated (room temperature, protected from light) for 15 minutes (~15% conversion). The change in fluorescence intensity over the 15-minute reaction period was normalized against no-inhibitor and no-enzyme controls and the resulting percent inhibition data were fitted to a 4-parameter Hill equation. Aprotinin was used as intraplate control.
% is scaled to controls: 0 for no effect and ±100 for the full control effect; potency is read from the fitted curve at half-maximal effect.

| SMILES | activity change, negative = inhibition | Potency |
| --- | --- | --- |
| CC(C)=CC/C=C(/C)[C@H]1CC[C@]2(C)[C@@H]1[C@H](O)CC1[C@@]3(C)CC[C@H](O)C(C)(C)[C@@H]3[C@@H](O[C@@H]3O[C@H](CO)[C@@H](O)[C@H](O)[C@H]3O[C@@H]3O[C@@H](C)[C@H](O)[C@@H](O)[C@H]3O)C[C@]12C (stereo not given in full) | -1.99% [at 32.5 µM] | – |
| CN1C(=O)c2ccccc2-n2c(nc3ccccc3c2=O)/C1=C/c1ccccc1 | -10.7% | – |
| CC(C)CC(=O)O[C@@H]1OC=C(CO[C@@H]2O[C@H](CO[C@@H]3O[C@H](CO)[C@@H](O)[C@H](O)[C@H]3O)[C@@H](O)[C@H](O)[C@H]2O)[C@H]2C[C@H](O)[C@@H](CO)[C@@H]12 | 81.1% [at 32.5 µM] | – |
| O=C(O[C@@H]1O[C@H](CO)[C@@H](O)[C@H](O)[C@H]1O)c1c(O)cc(O)cc1/C=C/c1ccccc1 | 3.68% [at 57.1 µM] | – |
| COc1cc2c(cc1O)C1(OC)Cc3ccc4c(c3C1N(C)CC2)OCO4 (stereo not given) | 1.51% | – |
| COCC(=O)N1CCc2cc(-c3csc(NC(=O)c4cc(OC)cc(OC)c4)n3)ccc21 | 286% | – |
| COC(=O)C[C@@H]1C(C(=O)O)=CO[C@@H](O[C@@H]2O[C@H](CO)[C@@H](O)[C@H](O)[C@H]2O)/C1=C\COC(=O)/C=C\c1ccccc1 | 2.35% [at 57.1 µM] | – |
| O=c1ccn([C@@H]2O[C@H](CO)[C@@H](O)[C@H]2O)c(=O)[nH]1 | 17.2% | – |
| CC1(C)CCCC2(C)C(CO)C3CCC2C31 (stereo not given) | -12.3% | – |
| CO[C@H]1C=C2C(CC[C@H](O[C@@H]3O[C@H](CO)[C@@H](O)[C@@H](O)[C@H]3O)C2(C)C)[C@]2(C)CC[C@]3(C)C([C@H](C)C(O)C(C=C(C)C)O[C@@H]4O[C@H](CO)[C@@H](O)[C@@H](O)[C@H]4O)CC[C@@]3(C)C12 (stereo not given in full) | 10.6% [at 32.5 µM] | – |
| COc1ccccc1CC(C(=O)O)N(C)C(=O)c1ccccc1 (stereo not given) | -18.9% | – |
| COc1cccc(-n2nc(C(=O)O)cc2-c2ccc(C3CCCCC3)c(Cl)c2)c1 | – | 1.78 µM (active) |
| CC(C)=CCc1ccc(Oc2c(O)cc(C)cc2CO)c(C(=O)O)c1O | – | 6.31 µM (active) |
| CNC(=O)O[C@H]1COc2ccc(N3CCN(C4COC4)CC3)cc2[C@@H]1NC(=O)c1ccc(F)cc1 | 15.6% | – |
| CCOC(=O)N1CCC(NCCNC(=O)c2ccccc2C)CC1 | -5.93% | – |
| CC(=O)OCCC(C)CCC1C(C)(O)CCC2C(C)(C)CCCC21C (stereo not given) | – | 8.91 µM (active) |
| CC(=O)N[C@H]1CCN(c2ccc(C3=NOC(CN[S+](=O)([O-])C(C)C)C3)cc2F)C1 (stereo not given in full) | 19.2% | – |
| COc1cc(/C=C/CO)ccc1O[C@@H]1O[C@H](CO)[C@@H](O)[C@H](O)[C@H]1O | 4.81% | – |
| C=C1CC[C@H]2[C@@](C)(CCC[C@@]2(C)C(=O)O)[C@@H]1CCC(C)CCO (stereo not given in full) | -24.3% | – |
| CC1=CC(=O)OC(C)(CC(C)(O)C(=O)O)C1 (stereo not given) | 13.3% | – |

| SMILES | activity change, negative = inhibition | Potency |
| --- | --- | --- |
| CC(=O)O[C@@]1(C)C[C@@H](O)[C@]2(O)C=CO[C@@H](O[C@@H]3O[C@H](CO)[C@@H](O)[C@H](O)[C@H]3O)[C@@H]21 | 12.4% [at 57.1 µM] | – |
| C=C1C(O[C@@H]2O[C@H](CO)[C@@H](O)[C@H](O)[C@@H]2O)CC2C(C)(C)C(O)CCC2(C)C1CC/C(C)=C\CO (stereo not given in full) | -6.16% [at 57.1 µM] | – |
| C[C@@H]1O[C@@H](O[C@H]2[C@H](OC(C#N)c3ccc(O)cc3)O[C@H](CO)[C@@H](O)[C@@H]2O)[C@H](O)[C@H](O)[C@H]1O (stereo not given in full) | 9.7% [at 57.1 µM] | – |
| C[C@@H]1C[C@H](O[C@@H]2O[C@H](CO[C@@H]3OC[C@](O)(CO)[C@H]3O)[C@@H](O)[C@H](O)[C@H]2O)CC(C)(C)[C@H]1/C=C/[C@@H](C)O | -15% [at 57.1 µM] | – |
| CC(=O)c1c(C)cc(O)cc1O[C@@H]1O[C@H](CO)[C@@H](O)[C@H](O)[C@H]1O | 18.5% | – |
| N[C@@H](CC(=O)N1CCn2c(nnc2C(F)(F)F)C1)Cc1[nH]nc2c(F)c(F)ccc12 | -9.62% | – |
| OCc1ccccc1O[C@@H]1O[C@H](CO)[C@@H](O)[C@H](O)[C@H]1O | -0.361% | – |
| CC(C)(OC1OC(CO)C(O)C(O)C1O)C1CCC(O)(CO)C2CC(O)C(C)(O)C2C1 (stereo not given) | 8.94% [at 57.1 µM] | – |
| C=C(C)[C@@H]1CC[C@](C)(O)[C@@H](OC(=O)c2ccccc2)C1 | 71.1% | – |
| C1CCN2CC3C[C@@H](CN4CCCC[C@@H]34)[C@H]2C1 | 11.3% | – |
| CC(=O)OCC1=C[C@H](O)[C@@H]2C(C(=O)O)=CO[C@@H](O[C@@H]3O[C@H](CO)[C@@H](O)[C@H](O)[C@H]3O)[C@H]12 | 25.2% [at 57.1 µM] | – |
| CCC(C)C(=O)O[C@@H]1[C@@H](O)[C@@H](O[C@H]2O[C@H](CO)[C@@H](O)[C@H](O)[C@H]2O)O[C@H](CO)[C@H]1O (stereo not given in full) | 17.6% [at 57.1 µM] | – |
| Cc1nn(C)c2c1C(c1ccc(C(F)(F)F)cc1)C(C#N)=C(N)O2 (stereo not given) | -1.07% | – |
| CC1NC(=O)C(Cc2c[nH]c3ccccc23)NC1=O (stereo not given) | 18.5% | – |
| CC(=O)O[C@H]1[C@H](Oc2ccccc2COC(=O)C2(O)C=CCCC2=O)O[C@H](CO)[C@@H](O)[C@@H]1O (stereo not given in full) | 4.51% [at 57.1 µM] | – |
| CC1=CC2(O)/C=C/C(C)(O)CC(O)/C=C/C(=O)OC23C(=O)NC(CC(C)C)C3C1C (stereo not given) | 10.3% [at 57.1 µM] | – |
| CC(=O)NC(CCC(=O)O)C(=O)NCCc1ccc(O)cc1 (stereo not given) | 5.07% | – |
| C=CC(C)(O)CC/C=C(\C)C(=O)OC1CC2(C(=O)O)CCC3(C)C(=CCC4C5(C)CCC(OC6OC(COC7OCC(O)C(O)C7O)C(O)C(OC7OCC(O)C(O)C7O)C6OC6OC(CO)C(O)C(O)C6OC6OCC(O)C(O)C6O)C(C)(C)C5CCC43C)C2CC1(C)C (stereo not given) | -12.7% [at 19.1 µM] | – |
| CC(C)C(=O)O[C@@H]1[C@@H](O)[C@@H](O[C@H]2O[C@H](CO)[C@@H](O)[C@H](O)[C@H]2O)O[C@H](CO)[C@H]1O | 7.25% [at 57.1 µM] | – |
| COc1ccc2c(c1)O[C@H](O[C@@H]1O[C@H](CO)[C@@H](O)[C@H](O)[C@H]1O)C(=O)N2 | -9.28% | – |
